For 21 molecules, Potency results are on record in PubChem BioAssay (NCATS).

Records with an inconclusive call do not appear. Entries that show only a call come without a potency. Calls of active or inactive are those of the source. Calls come from the whole dose curve.

Chain of Nucleoprotein (Lymphocytic choriomeningitis virus (strain Armstrong)) (P09992 whole entry, looked up): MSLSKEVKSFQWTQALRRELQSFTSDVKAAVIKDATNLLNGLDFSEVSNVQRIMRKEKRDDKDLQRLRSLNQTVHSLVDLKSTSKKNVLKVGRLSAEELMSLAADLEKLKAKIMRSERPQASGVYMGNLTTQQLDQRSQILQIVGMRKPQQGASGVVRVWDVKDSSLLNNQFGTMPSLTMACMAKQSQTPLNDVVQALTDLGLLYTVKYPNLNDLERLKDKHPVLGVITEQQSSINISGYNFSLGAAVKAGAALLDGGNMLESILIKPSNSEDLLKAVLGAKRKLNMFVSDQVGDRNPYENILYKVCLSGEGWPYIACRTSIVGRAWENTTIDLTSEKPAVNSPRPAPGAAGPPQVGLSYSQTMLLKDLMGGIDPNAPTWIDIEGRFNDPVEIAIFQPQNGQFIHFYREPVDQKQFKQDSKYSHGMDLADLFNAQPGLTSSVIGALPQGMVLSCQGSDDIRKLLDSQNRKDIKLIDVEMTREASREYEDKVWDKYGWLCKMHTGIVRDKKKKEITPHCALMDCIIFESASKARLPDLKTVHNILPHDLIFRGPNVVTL

The test has as its target Nucleoprotein (Lymphocytic choriomeningitis virus (strain Armstrong)) (UniProt P09992). As to the kind of experiment: qHTS for Inhibitors of the Functional Ribonucleoprotein Complex (vRNP) of Lymphocytic Choriomeningitis Arenaviruses (LCMV): LCMV Primary Screen - GLuc reporter signal (AID 1347086). Note: nearly all actives have a fitted effect of over 70% in size. As to conditions: LCMV minigenome vRNP cell assay, Gaussia luciferase reporter; series mostly up to 57.5 µM. In general terms: Quantitative high-throughput screening tests each substance at several concentrations.
`Cc1cc(=O)oc2cc(O)ccc12`: the Potency entry is “inactive”.
In the case of `O=C1C(c2[nH]c3ccccc3c2O)=Nc2ccccc21` it was “inactive”; in that of `CC(CNC1CCCCC1)OC(=O)c1ccccc1` (stereo unspecified), “inactive”; in that of `c1ccc(CNCCNCc2ccccc2)cc1`, “inactive”.
In the case of `O=C1Cc2cc(Cl)ccc2N1` it was “inactive”; in that of `O=C(O)C1CCC1`, “inactive”; in that of `C[C@H](N)[C@H](O)c1cccc(O)c1`, “inactive”.
Next, `COC(=O)c1cc(S(N)(=O)=O)ccc1OC`: “inactive”.
As for `CCCCN(CCCC)C(C(N)=O)c1ccc(OC)cc1` (stereo unspecified), the Potency entry is “inactive”.
In the case of `CCN(CC)C(=O)c1cccc(C)c1`, the Potency entry was “inactive”.
Next, `CC(C)OC(=O)c1cc2c(OCC(O)CNC(C)(C)C)cccc2[nH]1` (stereo unspecified): “inactive”.
In the case of `CCOC(=O)c1c(N)sc2c1CCN(Cc1ccccc1)C2` it was “inactive”.
Next, `C[C@@H]1C[C@H]2[C@@H]3C[C@H](F)C4=CC(=O)C(Cl)=C[C@]4(C)[C@@]3(F)[C@@H](O)C[C@]2(C)[C@@]1(O)C(=O)CO`: “inactive”; `COc1ccc(OC(=O)N(CC(=O)O)Cc2ccc(OCCc3nc(-c4ccccc4)oc3C)cc2)cc1`: “inactive”.
With `NC1=NCC2c3ccccc3Cc3ccccc3N12` (stereo unspecified), the Potency entry is “inactive”.
As to `CN1CCC(=C2c3ccccc3CCc3cccnc32)CC1`, the Potency entry was “inactive”.
In the case of `OC(CCN1CCCCC1)(c1ccccc1)C1CC2C=CC1C2` (stereo unspecified) it was “inactive”.
In the case of `Clc1ccc(C(Cn2ccnc2)OCc2ccsc2Cl)c(Cl)c1` (stereo unspecified) it was “inactive”.
Next, `CN(C)CC[C@@H](c1ccc(Cl)cc1)c1ccccn1`: “inactive”.
On to `CCCCCCCCCCCCCCCCC(C(=O)O)C(O)(CC(=O)O)C(=O)O` (stereo unspecified), for which the Potency entry is “inactive”.
As for `C[C@]12CCC(=O)C=C1CC[C@@H]1[C@@H]2C(=O)C[C@@]2(C)[C@H]1CC[C@]2(O)C(=O)CO`, the Potency entry was “inactive”.
